Sampled rows, rich in hits. Any-hit rate of the full collection: about 2.8%.
HEK293 tox = cytotoxic in the GLP-1 receptor inverse agonist counter-screen | HEK293 cAMP-luciferase reporter cells, luminescence, 24 h | Potency, µM (highest dose often 38.3 µM), most hits filed as inhibitors | 0.13% of 410,000 active | AID 624418;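 further: loss of luciferase light is scored as toxicity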
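Cells in DMEM/10% Nu serum/1% pen-strep, 1536-well format. Pre-incubated 12 h, dosed with 23 nL compound, incubated a further 24 h. Luciferase detection, 12 min at room temp, luminescence.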
BRCA1 expr up = activators of BRCA1 expression | 1.1% of 380,000 active | Potency, µM (doses to about 46.1 µM), hits mostly activators | MCF7-BRCA1-FFLuc reporter, luminescence, 48 h; response scale: scaled: vehicle 0%, 10 µM genistein 100% | AID 624202; further: nearly all actives have a fitted effect of over 80% in size
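Reporter cells (MCF7, BRCA1 promoter-firefly luciferase) received library compounds across a concentration series for 48 h. End-point luminescence was measured and concentration-effect curves derived after normalization.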
GLP1R inv ag = acts as inverse agonist at human GLP-1 receptor; AID 624417; Potency, µM (top dose mostly 38.3 µM), actives largely listed as inhibitors; 1.6% of 410,000 active; HEK293 GLP-1R CRE-luciferase, luminescence, 24 h; GLP-1R form is constitutively active; P43220; further: nearly all actives have a fitted effect of over 55% in size
Target sequence (P43220 whole entry, looked up): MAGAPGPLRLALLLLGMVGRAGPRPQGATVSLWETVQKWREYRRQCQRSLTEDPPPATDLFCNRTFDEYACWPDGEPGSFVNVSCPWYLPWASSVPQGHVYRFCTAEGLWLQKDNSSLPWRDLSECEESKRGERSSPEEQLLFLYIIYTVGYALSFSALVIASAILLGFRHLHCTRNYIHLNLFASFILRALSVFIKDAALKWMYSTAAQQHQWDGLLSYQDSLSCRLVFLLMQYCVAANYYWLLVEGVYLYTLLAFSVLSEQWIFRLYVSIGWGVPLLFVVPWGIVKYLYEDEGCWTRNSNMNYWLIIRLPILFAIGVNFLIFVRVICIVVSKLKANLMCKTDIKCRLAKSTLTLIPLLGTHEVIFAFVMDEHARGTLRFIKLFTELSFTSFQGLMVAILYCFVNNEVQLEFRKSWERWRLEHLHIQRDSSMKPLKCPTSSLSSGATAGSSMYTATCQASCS
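HEK293 cells stably co-expressing a cAMP-responsive luciferase reporter and constitutively active GLP-1R were seeded, incubated 12 h, then exposed to compounds for 24 h at 37 C. Luminescence was read 12 min after detection reagent; inverse agonists lower signal.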
GLP-1R agonist = GLP-1 receptor (human) agonism. HEK293 GLP-1R CRE-luciferase, luminescence, 4-6 h; cells express a hypersensitive GLP-1R form. Potency, µM (doses to about 45.6 µM), actives largely listed as activators. 0.007% of 380,000 active. AID 624172
Mito fusion act = blocks mitochondrial division or promotes mitochondrial fusion | S. cerevisiae fusion-defective mutant growth rescue, CellTiterGlo 48 h | Potency, µM (doses to about 46.1 µM), usual class: activators | 0.23% of 320,000 active | AID 485298; further: nearly all actives have a fitted effect of over 45% in size
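Yeast fusion mutant, YPEG (non-fermentable carbon), compound, 48 h at 37C non-permissive; CellTiterGlo added, 10 min RT, luminescence read. Rescued growth = division inhibition.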
Hits are given with their value; n = inactive; u = inconclusive; x = not tested or not shown; [ ] = dose if it differs, or a comment. The call rests on the fitted dose curve; in most records, active means well fitted curve in the direction sought with a large enough effect; inconclusive means small, poorly fitted or top-dose-only effect, or another doubt; inactive means no such curve, though single readings can be large; an effect the other way counts as inactive or inconclusive.

SMILES | HEK293 tox | BRCA1 expr up | GLP1R inv ag | GLP-1R agonist | Mito fusion act
COc1ccccc1-c1c(C)nn2c(-c3ccccc3)cc(C)nc12 | n | n | u | n | n
COC(=O)c1ccc(-c2ccco2)n1Cc1nc(-c2ccc(OC)c(OC)c2)oc1C | n | n | 10µM | n | n
Cc1ccc(S(=O)(=O)CCC(=O)Nc2ccc3c(c2)OCO3)cc1 | n | n | n | n | n
COC(=O)CC1(C(=O)OC)Oc2ccc(Br)cc2C(=O)N1c1cc(Cl)c(Cl)cc1Cl (centres undefined) | n | n | 7.1µM | n | n
Cc1csc(NC(=O)c2oc3ccccc3c2C)n1 | n | n | u | n | n
Cn1c(=O)c(=O)n(C)c2cc(S(=O)(=O)N3CCN(c4ccccc4)CC3)ccc21 | n | x | n | x | x
COc1ccc(C(=O)NC2=NCCS2)cc1 | n | 3.16µM | n | n | n
CCCOC(=O)Nc1c(C)cccc1C(C)C | n | n | n | n | n
O=C(COC(=O)c1ccc(Cl)c(S(=O)(=O)N2CCCCC2)c1)NCCc1ccccc1 | n | n | n | n | n
Cn1nc([N+](=O)[O-])nc1Sc1nnc(-c2ccccc2)o1 | u | n | 5.6µM | n | n
CCCC(=O)O[C@@H]1C[C@@H](C)N(C(=O)c2ccccc2)c2ccc(C)cc21 | n | n | 10µM | n | n
O=C(CSc1nc(Nc2ccccc2)nc(N2CCOCC2)n1)Nc1cccc([N+](=O)[O-])c1 | n | n | 11.2µM | n | n
CC(C)C[C@H](NC(=O)[C@@H]1Cc2ccccc2CN1C(=O)OC(C)(C)C)C(=O)NCC1CCC(C(=O)O)CC1 (some centres undefined) | n | n | n | n | n[9.22 µM]
O=C(C[n+]1ccc(/C=N/O)cc1)N1CCCCC1 | n | n | n | n | n
COc1ccc2c(c1)CC/C2=N\OC(=O)c1ccccc1C | n | 11µM | n | n | n[9.22 µM]
O=C(Nc1ccc(F)c(Cl)c1)c1csc([C@@H]2O[C@H](CO)[C@H](O)[C@H](O)[C@H]2O)n1 | n | n | n | n | x
Cc1onc(-c2ccccc2Cl)c1C(=O)NC(=S)Nc1ccc(C(C)C)cc1 | n | n | 3.98µM | n | n
Clc1ccccc1NN=Cc1ccccn1 | n | n | 4µM | n | x
O=C(COc1ccccc1)Nc1cc(C(F)(F)F)ccc1N1CCCC1 | n | n | 13µM | n | n
COc1ccc(C(=O)c2sc(Nc3ccccc3)nc2C)cc1 | n | n | u | n | n
Cc1cc(O)cc(=O)n1Cc1ccccc1 | n | n | n | n | x
CCOC(=O)c1ccc(NC(=O)Cn2cc(C(=O)c3cccs3)c3ccccc32)cc1 | n | x | u | x | x
COc1cccc(CNCCc2c[nH]c3ccccc23)c1OCc1ccccc1 | u | n | u | n | n
COc1ccc(N2CCN(CCCn3c(=S)[nH]c4ncccc4c3=O)CC2)cc1 | n | n | n | n | n
CCN(Cc1ccc(OC)c(F)c1)C(=O)CCl | n | n | 3.16µM | n | n
SMILES | HEK293 tox | BRCA1 expr up | GLP1R inv ag | GLP-1R agonist | Mito fusion act
CC(=O)Nc1ccc(-c2ccnc3c2CC(C)(C(=O)Nc2cccc(OC(F)(F)F)c2)O3)cc1 (centres undefined) | n | n | u | n | x
O=C(Nc1ccon1)c1cc2c(s1)CCCCCC2 | n | 10µM | n | n | n
CCn1c(SCC(O)c2ccccc2)nnc1-c1ccccc1 (centres undefined) | n | 11µM | n | n | n
COc1ccc(CN2CCN(CCc3ccccc3)C(CCO)C2)c(O)c1 (centres undefined) | n | n | 11.2µM | n | n
Cc1cc(O)ccc1N/C=C/c1onc(C)c1[N+](=O)[O-] | u | u | n | n | n
O=C(N/N=C/c1c[nH]c2ccccc12)c1cccs1 | n | n | n | n | n
CSc1ccccc1OCc1cc(C(=O)N(C)Cc2ccc(C)o2)no1 | n | 11.2µM | u | n | n
CSc1ccc(C2=CC(=O)C[C@H](c3ccc4c(c3)OCO4)C2)cc1 | n | n | n | n | n
O=c1c2ccccc2ncn1-c1cccc([N+](=O)[O-])c1 | n | n | n | n | x
CC(C)[C@H](NC(=O)c1nn(Cc2ccccc2)c(=O)c2ccccc12)C(=O)O | n | n | n | n | n
CCCCCCN1C=CC=C/C1=C/C=C(C#N)C#N | n | n | n | n | 13µM
O=C(CSc1nc(-c2ccccc2)cs1)Nc1nccs1 | u | n | n | n | n
NC(=O)[C@H]1CC2(CC(c3cccc(NC(=O)COc4ccc(Cl)cc4)c3)=NO2)CN1C(=O)C(c1ccccc1)c1ccccc1 (some centres undefined) | u | n | 5.62µM | n | n
CC12CN3CCN(CC(C3)C1(O)CN1CCCCC1)C2 (centres undefined) | n | n | n | n | n
CCCSc1nnc(-c2cnn(-c3ccccc3)c2-n2cccc2)n1C | n | n | u | n | n
CC(C)(C)c1cc(/C=C(\C#N)C(N)=S)cc(C(C)(C)C)c1O | x | x | x | x | n
Cc1nc(Nc2ccc(Cl)c(Cl)c2)sc1C(=O)Nc1ccccc1 | u | n | u | n | u
CC(C)[C@@H]1N[C@]2(C(=O)Nc3ccccc32)[C@@H]2C(=O)N(c3cccc(C(F)(F)F)c3)C(=O)[C@@H]21 | n | n | n | n | n
CCOc1cc(/C=C2\CN(C)C/C(=C\c3ccc(O)c(OCC)c3)C2=O)ccc1O | u | n | u | n | n
Cc1cccc(C)c1NC(=O)CCCSc1nnc(-c2ccc(Cl)cc2)n1-c1ccccc1 | n | n | 5.62µM | n | u
CCC(O)c1ccccc1 (centres undefined) | x | x | x | n | x
COc1cc(NC(=O)c2nccnc2N)cc(C(=O)Nc2cccc(C(F)(F)F)c2)c1 | n | n | n | n | n
COc1ccccc1-n1cc(C(=O)NCC(=O)N2CCN(c3ccccc3)CC2)c2ccccc2c1=O | n | 13µM | n | n | n
Clc1ccc(-c2cc(CN3CCCCC3)no2)cc1Cl | n | n | 10µM | n | n
COc1ccccc1/C=N/Nc1nccnc1Cl | n | 11µM | n | n | n
SMILES | HEK293 tox | BRCA1 expr up | GLP1R inv ag | GLP-1R agonist | Mito fusion act
Nc1nc(-c2ccc(F)cc2)cs1 | n | n | n | n | n
Cc1cccc(CN(CC(=O)N/N=C/c2ccco2)S(=O)(=O)c2ccc(Cl)cc2)c1 | n | n | u | n | n
O=C(CCCSc1nc(-c2ccco2)cc(C(F)(F)F)n1)Nc1ccc2c(c1)OCO2 | n | n | 10µM | n | n
CC1CCC(NC(=O)c2cc3c(s2)CCCC3)CC1 (centres undefined) | n | 3.98µM | u | n | u
Cn1c(SCc2ccc(F)cc2)nnc1-c1cnccn1 | n | 11µM | n | n | n
CC(C)N(C(=S)NC1CCCCC1)c1ccccc1 | x | x | x | x | n
Cc1ccc(C(=O)Nc2ccc3c(c2)nc(CCNC(=O)c2ccco2)n3C)cc1 | n | 7.08µM | n | n | n
CCOC(=O)c1ccc(NC(=O)CSc2nnc(-c3cccs3)n2C)cc1 | n | n | n | n | n
C=C(C)c1sc(-c2ccccc2)nc1C | n | n | n | n | x

Assay outcomes as filed in PubChem BioAssay.
